# High-throughput results: PubChem, several laboratories
# TLR4 MyD88 comp – inhibitors of TLR4-MyD88 association in cells, primary screen, cell-based, HeLa CL3-4, BLA complementation, FRET ratio; HeLa CL3-4 TLR4/MyD88 BLA complementation; inhibition, % at 8.4 µM; 0.18% of 200,000 active; AID 861, 2007; in the data active = inhibition above about 25%;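 note: 0% = vehicle and 100% = reference inhibitor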
# NOD2-RIPK2 inh – NOD2-RIPK2 binding disruptors in cells, primary screen, fluorescence, CHO cells, BLA complementation | 0.38% of 360,000 active | Receptor-interacting serine/threonine-protein kinase 2 (Homo sapiens), O43353 | inhibition, % at 4.98 µM | CCF4 ratio; in the data active = inhibition above about 21%;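 note: 0% = vehicle only and 100% = reference blocker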
# GRK2 aptamer HTS – compounds blocking aptamer binding on GRK2 – biochemical, human GRK2, bead flow cytometry, HTS, primary screen. Beta-adrenergic receptor kinase 1 (Homo sapiens), P25098. FAM-aptamer displacement from GRK2. inhibition of aptamer binding, % at 10 µM. 0.59% of 330,000 active. AID 488847, 2010;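 active = inhibition of aptamer binding above 40%, roughly 3 SD of noise, on plates passing a quality check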;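 note: median bead fluorescence of bound FAM aptamer so fluorescent compounds give negative values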
# TMEM16A inh – TMEM16A chloride channel inhibitors, primary screen, cell-based, HTS; Anoctamin-1 (Mus musculus), Q8BHY3; HEK293 TMEM16A/YFP iodide influx fluorescence, ionomycin; normalized B-score (activity score, 25-100; higher = stronger inhibition) at 10 µM; 1.2% of 310,000 active; AID 588511, 2011;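 active = ratio plate-corrected score three or more library SD toward inhibition, starting fluorescence score within five deviations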;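 note: score derived from kinetic fluorescence span divided by baseline fluorescence per well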
# TLR9-MyD88 inh – inhibitors of TLR9-MyD88 association in cells, primary screen, cell-based, CHO, BLA complementation, fluorescence; Toll-like receptor 9 (Homo sapiens) + Myeloid differentiation primary response protein …; CCF4 FRET ratio; inhibition, % at 4.98 µM; 0.21% of 340,000 active; AID 504734, 2011;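 active = inhibition above the mean over all tested compounds plus 3 SD, cut at about 21% in these data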;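 note: 0% = DMSO only wells and 100% = clavulanate BLA inhibitor control wells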
# ANO1 activ – TMEM16A chloride channel activators or potentiators, primary screen, cell-based, HTS | HEK293 TMEM16A/YFP-H148Q/I152L, iodide quench fluorescence; hits give low values | Anoctamin-1 (Mus musculus), Q8BHY3 | 0.3% of 340,000 active | B-score at 10 µM | AID 623877, 2012;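 active = fluorescence-ratio B-score plate-corrected deviation score at least 3 library SD below zero, with starting fluorescence score within 5 deviations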;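 note: channel opened by trigger with iodide after compound preincubation; score built on the fluorescence ratio of max minus min over baseline; more negative score means more quench and so TMEM16A activation or potentiation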
# GRK2 CP1 – GRK2 aptamer-displacing inhibitors, retest, confirmation, biochemical, cherry pick 1, bead flow cytometry. shares compounds with GRK2 aptamer HTS. bead-bound GRK2, FAM-aptamer displacement. aptamer displacement, % at 10 µM. 4% of 2,000 active;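 active = aptamer displacement above 40%, near three times the noise of non-fluorescent compounds, on plates passing quality checks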;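 note: negative values mostly reflect intrinsic compound fluorescence rather than true enhancement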
# FAM quench CP1 – aptamer fluorescence quenching in GRK2 counter-screen; shares compounds with GRK2 aptamer HTS; Carboxyfluorescein RNA aptamer on beads, flow cytometry quenching; hits give low values; fluorescence response (% of DMSO), % at 10 µM; 2,000 tested, under 10 active;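 active = compounds that quench the bead-bound fluorescent RNA probe, cutting fluorescence to under half of the solvent control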;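 note: counterscreen run without GRK2 so only probe quenching by compound is measured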
# GRK2 CP2 – GRK2 aptamer-displacing inhibitors, hit retest, confirmation, biochemical, cherry pick 2, bead flow cytometry | shares compounds with GRK2 aptamer HTS | inhibition of aptamer binding, % at 10 µM | 360 tested, under 10 active | bead-bound GRK2, FAM-aptamer displacement | AID 504782, 2011;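 active = inhibition of aptamer binding above 40%, about triple the noise seen with nonglowing compounds, on plates passing quality control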;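 note: negative values mostly come from compounds that fluoresce themselves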
# FAM quench SP – counter-screen for GRK2 binding hits: quenchers of fluorescent RNA aptamer; shares compounds with GRK2 aptamer HTS; carboxyfluorescein RNA aptamer beads, flow cytometry quenching; hits give low values; fluorescence response vs DMSO, % at 10 µM; 360 tested, under 10 active;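 active = response vs DMSO under 50%, meaning signal dropped by over half, treated as fluorescence quencher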;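 note: labelled aptamer on streptavidin beads without GRK2 as a quench counter-screen; 100% = bead fluorescence of DMSO wells and lower means quenching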
# The depositor's hits bear a star; i = inactive; / = no result shown. Rows were chosen to be rich in hits. Some 2.2% of all compounds tested hit in one or more screens of this group.
SMILES,TLR4 MyD88 comp,NOD2-RIPK2 inh,GRK2 aptamer HTS,TMEM16A inh,TLR9-MyD88 inh,ANO1 activ,GRK2 CP1,FAM quench CP1,others
OC1CCC2CN3CCc4c([nH]c5ccccc45)C3CC2C1 (stereo unspecified),/,-22.5,/,/,/,/,/,/,
COCCNC(=S)N1CCN(Cc2ccc3c(c2)OCO3)CC1,/,5.8,3.0,i,9.8,i,/,/,
CCC(Sc1ncccc1Nc1ccccn1)C(=O)O (stereo unspecified),/,-3.2,0.0,i,1.3,i,/,/,
O=c1[nH]c2cccc(F)c2n2cccc12,/,4.2,0.0,i,-5.6,i,/,/,
COc1ccc(OC)c(CN2C(=O)CSCC2(C)C(=O)NC(C)C)c1 (stereo unspecified),/,-8.3,/,/,/,/,/,/,
Cc1cc2oc(C(=O)Nc3c(C)n(C)n(-c4ccccc4)c3=O)c(C)c2cc1C,7.8,1.3,0.0,i,-5.6,i,/,/,
O=c1c(O)cccc2cc(O)c(O)c(O)c12,/,-3.0,100.0*,i,-0.5,i,30.3,91.0,
CC1CCCC(NCC(O)COC(c2ccc(F)cc2)c2ccc(F)cc2)C1C (stereo unspecified),18.6,2.5,0.0,i,9.1,i,-4.6,102.2,
CCN(CC(=O)Nc1c(F)cccc1F)C(=O)c1cc2ccccc2oc1=O,/,-8.0,100.0*,i,-3.5,i,1.4,102.9,
CCOC(=O)C1=NN(c2ccccc2)C2C(=O)N(c3ccccc3OC)C(=O)C12 (stereo unspecified),/,7.8,4.0,i,8.1,i,/,/,
COc1cc2sc3cc(NCC[C@@H]4CCCN4C)ccc3c(=O)c2cc1OC,/,0.2,77.0*,/,-5.1,i,/,/,GRK2 CP2=-23.2;FAM quench SP=97.0
Cc1ccc(S(=O)(=O)N2[C@@H](c3cccc(Cl)c3)C(C(=O)OC(C)(C)C)=CC[C@H]2c2ccc(C(C)C)cc2)cc1,/,-5.8,/,/,/,/,/,/,
COC(=O)C[C@H]1C=C[C@H](NC(=O)Nc2ccccc2F)[C@@H](CO)O1,/,-8.3,/,/,/,/,/,/,
Cn1c(SCC(=O)NCc2ccco2)nnc1-c1cccs1,10.2,-6.7,86.0*,i,2.3,i,3.1,99.6,
Cc1nc2nc(-c3ccc(F)cc3)cn2nc1C,/,0.4,0.0,i,-8.5,i,/,/,
CCCOC(=O)CCCN1C(=O)/C(=C2\SC(=S)N(CCCC(=O)OCCC)C2=O)SC1=S,/,-4.6,60.0*,i,/,i,36.3,100.3,
CCCNC(=O)C1(C)CCCN(C(=O)c2cccc(C(F)(F)F)c2)C1 (stereo unspecified),/,-5.3,/,/,/,/,/,/,
COc1ccccc1CN1CC(C(=O)NCCc2ccccc2Cl)CCC1=O (stereo unspecified),/,-6.1,76.0*,i,4.6,i,1.6,96.4,
COCCNC(=S)N(CCc1c(C)[nH]c2ccc(F)cc12)Cc1cccs1,-8.6,-6.2,4.0,i,2.4,i,/,/,
